# Laboratory results reported in the supplement of paper PMC6555819.
# Tested on: VDR:RXRa (NR concentration 270 nM, RXRa partner concentration 90 nM)
# Assay: PBM binding z-score (relative to random genomic background probes); higher = stronger binding; sequences stand for … in GC…GCGATTGACAGCGTAGAATGAAGG
# Protocol: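 Protein-binding microarray (Agilent 4x180K custom design, double-stranded 60-nt probes: 5' GC cap, 34-nt variable region, 24-nt constant primer region; full probe sequence given). Purified or IVT nuclear receptor:RXRα heterodimers (3:1 NR:RXRα, mostly 270:90 nM) or homodimers were incubated for 1 h in PBS with 2% milk and no ligand, then detected with Alexa488 antibodies. Fluorescence from o1-orientation probes (~5 replicates averaged) was converted to z-scores against 500 random hg19 background probes. Variable regions are seed direct-repeat (DR0–DR5) sites, all their single-nucleotide variants and half-site ablations.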
row,Sequence,PBM binding z-score
1,TCTAGTTGGTCAAACGTCACACACTCGAAATGCG,0.811
2,ACTCGGAGGACAAAGGTCAGAGCAACGCCAGTGA,3.39
3,CCTCGGAGGACGGAAGGTCAGAGCTGTCCGCTTT,0.873
4,GGAACGAGGGCAAAGTTGATAGCATCTGTCGACG,1.23
5,CCTACTGTGCCAAAGGTCATTGATTCCAATGCTC,5.13
6,CCGAGTAGTTTATGGGGCATTCAGGCAACGGTGA,-0.229
7,CGAACTAGGTCATCCAGGACATTGAATACATTGA,5.52
8,CCTACTGGGCGAAAGGTCATTGATTCCAATGCTC,4.43
9,ATCTCTAGGTAATAGTTCAGTGAATCCCGAGGAT,0.188
10,AGAATCAGGTTATACGTAGATCAGGGAAGAAAGT,0.368
11,AATACAGGGTCGTCGTAGGCCAGAGTACGCACAG,2.62
12,CAAACTAGGTCAAGGACAAAGTCGGTTTGTGCCA,1.79
13,CCTTACGGGTCGAGGTTATAGCACGGGTGGTACG,1.25
14,TCTTGTAGATCAATAGAGATTAAGAAAGTGCGCT,0.285
15,CGAACGAGGGCATGCGTTGATAGCAAATGCCGAT,0.672
16,CCTACTGGGCCATCAGGTCATTGATATCAACGTT,1.81
17,ATCGAAAGGTCGAAGGTGAGTATGCCCACCCGAA,2.68
18,CCTAGTGGGCCAAAAAGGTCATTGATGCCGATAA,4.82
19,TCTTGTGGATCAATAGAGGTTAAGAAAGTGCGCT,1.73
20,CGTCCAAGGTCAGGGAGGTCAGTGAATGCCGAGT,7.3

row,Sequence,PBM binding z-score
1,TAGCCTAGGTCATGGTCCAGTATACCACGCGAAC,2.14
2,CCTTACTGGTCAAGGTTATAGCACGGGTGGTACG,0.737
3,CCTTGCGGGTCAAGGTTATAGCACGGGTGGTACG,2.95
4,GCTAGTTGGTCAGTAAAAGGTCACACATCGGTCG,3.96
5,CGAACTAGGTCATCCAGGACAGTCAATACATTGA,4.83
6,CCTTAAGGGTCACTGACAGGTTATAGCATTTGGA,5
7,CCACGGAGGACAGAAGGTCAGAGCTGTCCGCTTT,0.979
8,TCTTGTAGAGCAACAGGAGGTTAAGAAAGATCGA,0.0425
9,TCGGCTAGGTCAACGATGGTCAGCTAATCTGCTA,1.73
10,GCTAGCTGGCCATTTGGGTCACTCAATGACGGGC,-0.155
11,GCATACAGGTGAAACGCAGGTAACTCAGGGTGGC,-0.304
12,CCTGCTAGGTCATGGTGAGCTAATCTACAGTATG,1.37
13,GCAGAGAGGTGAAACGCAGGTAACTCAGGGTGGC,0.186
14,TCTGATAGGTCAGTTGGTCAGCTAACGAGCTGCC,0.777
15,AATCCAGGGTCATCGTAGGCCAGAGTACGCACAG,5.32
16,AGAATGAGGTTATTATGATCAGGGAATTGCGGTC,1.65
17,CCTGCTAGGTCATTGGTCAGCTAAAGCAGCTCGC,2.1
18,ACAGACAGGTGATGAAGGTAACTCGGGCTATCAT,0.101
19,CAAACTAGGTCACAGAGGTCAAAGCCCGTGCGTA,7.81
20,ACTAGCTGGCCAAGGGTCACTCAAGATTAGTCCG,2.59
